From PubChem BioAssay (NCATS)
Records with an inconclusive call do not appear. The source made the active and inactive calls. The call rests on the fitted dose curve; in most records, active means well fitted curve in the direction sought with a large enough effect; inconclusive means small, poorly fitted or top-dose-only effect, or another doubt; inactive means no such curve, though single readings can be large; an effect the other way counts as inactive or inconclusive.

Experiments:
[1] = Quantitative High-Throughput drug screen in 47 multiple myeloma cell lines against the NCATS MIPE library collection: INA6_PLB cell viability assay (AID 1918965; further: nearly all actives have a fitted effect of over 55% in size); conditions: INA6 myeloma viability, CellTiter-Glo ATP luminescence, 48 h; series mostly up to 45.8 µM
Outline: (§1)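 Steps: seed 500 cells per well; pin-transfer MIPE 4.0 library; incubate 48 h at 37C, 5% CO2, humidified; add CellTiter-Glo, 5 min room temperature; read luminescence.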

[2] = Quantitative High-Throughput drug screen in 47 multiple myeloma cell lines against the NCATS MIPE library collection: JJN3_DSMZ cell viability assay (AID 1918966; further: nearly all actives have a fitted effect of over 50% in size); conditions: JJN3 myeloma cells viability, CellTiter-Glo ATP, 48 h; series mostly up to 45.8 µM
Outline: (§2)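 qHTS of the MIPE 4.0 collection: 500 myeloma cells/well, 48 h drug exposure at 37C in 5% CO2, then CellTiter-Glo for 5 min at room temperature before luminescence reading.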

[3] = Quantitative High-Throughput drug screen in 47 multiple myeloma cell lines against the NCATS MIPE library collection: H1112_PLB cell viability assay (AID 1918967; further: nearly all actives have a fitted effect of over 30% in size); conditions: H1112 myeloma cells viability, ATP luminescence, 48 h; series mostly up to 45.8 µM
Outline: as §2

[4] = Quantitative High-Throughput drug screen in 47 multiple myeloma cell lines against the NCATS MIPE library collection: KMS12PE_JCRB cell viability assay (AID 1918972); conditions: KMS12PE myeloma viability, CellTiter-Glo ATP, 48 h; series mostly up to 45.8 µM; further: nearly all actives have a fitted effect of over 30% in size
Outline: as §1

[5] = Quantitative High-Throughput drug screen in 47 multiple myeloma cell lines against the NCATS MIPE library collection: KMS20_JCRB cell viability assay (AID 1918973); conditions: CellTiter-Glo ATP, 48 h; series mostly up to 45.8 µM; further: nearly all actives have a fitted effect of over 45% in size
Outline: as §2

[6] = Quantitative High-Throughput drug screen in 47 multiple myeloma cell lines against the NCATS MIPE library collection: KMS26_JCRB cell viability assay (AID 1918975); conditions: KMS26 myeloma cells viability, CellTiter-Glo ATP, 48 h; series mostly up to 45.8 µM; further: nearly all actives have a fitted effect of over 45% in size
Outline: (§3)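 Inhibition of cell viability is measured here. Each line was plated at 500 cells per well, treated with MIPE 4.0 drugs, kept 48 hours at 37C, then assayed for ATP content by CellTiter-Glo luminescence.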

[7] = Quantitative High-Throughput drug screen in 47 multiple myeloma cell lines against the NCATS MIPE library collection: MM1S_ATCC cell viability assay (AID 1918980); conditions: MM1S myeloma viability, CellTiter-Glo ATP luminescence, 48 h; series mostly up to 45.8 µM; further: nearly all actives have a fitted effect of over 45% in size
Outline: (§4)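 Inhibition of viability over 48 h was scored by ATP content (CellTiter-Glo) in 500-cell wells. Zero and full viability were defined by media-only and DMSO-only wells.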

[8] = Quantitative High-Throughput drug screen in 47 multiple myeloma cell lines against the NCATS MIPE library collection: MM1R_ATCC cell viability assay (AID 1918981); conditions: MM1R multiple myeloma cells, CellTiter-Glo viability, 48 h; series mostly up to 45.8 µM; further: nearly all actives have a fitted effect of over 35% in size
Outline: as §4

[9] = Quantitative High-Throughput drug screen in 47 multiple myeloma cell lines against the NCATS MIPE library collection: KMS28PE_JCRB cell viability assay (AID 1918983); conditions: KMS28PE multiple myeloma viability, CellTiter-Glo ATP, 48 h; series mostly up to 45.8 µM; further: nearly all actives have a fitted effect of over 35% in size
Outline: as §4

[10] = Quantitative High-Throughput drug screen in 47 multiple myeloma cell lines against the NCATS MIPE library collection: KMS34_JCRB cell viability assay (AID 1918985); conditions: KMS34 myeloma viability, CellTiter-Glo ATP luminescence, 48 h; series mostly up to 45.8 µM; further: nearly all actives have a fitted effect of over 40% in size
Outline: as §4

[11] = Quantitative High-Throughput drug screen in 47 multiple myeloma cell lines against the NCATS MIPE library collection: KMS27_JCRB cell viability assay (AID 1918970); conditions: KMS27 myeloma cells, CellTiter-Glo ATP viability, 48 h; viability (% of DMSO): at 45.8 µM (top of the series); further: nearly all actives have a fitted effect of over 30% in size
Outline: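 Viability inhibition screen, 48 h compound exposure, luminescent ATP read-out.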

[12] = Quantitative High-Throughput drug screen in 47 multiple myeloma cell lines against the NCATS MIPE library collection: KMS12BM_JCRB cell viability assay (AID 1918971); conditions: KMS12BM myeloma viability, CellTiter-Glo ATP, 48 h; series mostly up to 45.8 µM; further: nearly all actives have a fitted effect of over 35% in size
Outline: as §3

[13] = Quantitative High-Throughput drug screen in 47 multiple myeloma cell lines against the NCATS MIPE library collection: KMS21BM_JCRB cell viability assay (AID 1918974); conditions: ATP luminescence, 48 h; viability: at 45.8 µM (top of the series)
Outline: as §2

[14] = Quantitative High-Throughput drug screen in 47 multiple myeloma cell lines against the NCATS MIPE library collection: MOLP8_DSMZ cell viability assay (AID 1918977); conditions: MOLP8 myeloma viability, CellTiter-Glo ATP luminescence, 48 h; series mostly up to 45.8 µM; further: nearly all actives have a fitted effect of over 45% in size
Outline: as §4

[15] = Quantitative High-Throughput drug screen in 47 multiple myeloma cell lines against the NCATS MIPE library collection: OCIMY1_PLB cell viability assay (AID 1918979); conditions: OCI-MY1 myeloma viability, CellTiter-Glo ATP, 48 h; series mostly up to 45.8 µM; further: nearly all actives have a fitted effect of over 35% in size
Outline: as §4

[16] = Quantitative High-Throughput drug screen in 47 multiple myeloma cell lines against the NCATS MIPE library collection: LP1_DSMZ cell viability assay (AID 1918982); conditions: LP1 myeloma viability, CellTiter-Glo ATP luminescence, 48 h; series mostly up to 45.8 µM; further: nearly all actives have a fitted effect of over 35% in size
Outline: as §4

[17] = Quantitative High-Throughput drug screen in 47 multiple myeloma cell lines against the NCATS MIPE library collection: L363_DSMZ cell viability assay (AID 1918984); conditions: L363 myeloma viability, CellTiter-Glo ATP luminescence, 48 h; series mostly up to 45.8 µM; further: nearly all actives have a fitted effect of over 40% in size
Outline: as §4

[18] = Quantitative High-Throughput drug screen in 47 multiple myeloma cell lines against the NCATS MIPE library collection: Karpas25_ECACC cell viability assay (AID 1918968; further: nearly all actives have a fitted effect of over 35% in size); conditions: Karpas25 myeloma viability, CellTiter-Glo ATP, 48 h; series mostly up to 45.8 µM
Outline: as §2

[19] = Quantitative High-Throughput drug screen in 47 multiple myeloma cell lines against the NCATS MIPE library collection: MMM1_PLB cell viability assay (AID 1918976); conditions: MMM1 myeloma cells viability, CellTiter-Glo, 48 h; series mostly up to 45.8 µM; further: nearly all actives have a fitted effect of over 35% in size
Outline: as §4

[20] = Quantitative High-Throughput drug screen in 47 multiple myeloma cell lines against the NCATS MIPE library collection: NCIH929_DSMZ cell viability assay (AID 1918978); conditions: NCI-H929 myeloma viability, CellTiter-Glo ATP, 48 h; series mostly up to 45.8 µM; further: nearly all actives have a fitted effect of over 35% in size
Outline: as §4
Potency means the concentration at half of the fitted maximal effect.

Compound | Potency [1] | Potency [2] | Potency [3] | Potency [4] | Potency [5] | Potency [6] | Potency [7] | Potency [8] | Potency [9] | Potency [10] | Potency [11] | Potency [12] | Potency [13] | Potency [14] | Potency [15] | Potency [16] | Potency [17] | Potency [18] | Potency [19] | Potency [20]
CC(C)(C)c1nc2c3cc[nH]c(=O)c3c3cc(F)ccc3c2[nH]1 | 418 nM (active) | 662 nM (active) | 1180 nM (active) | inactive | 1320 nM (active) | 11.8 nM (active) | 14800 nM (active) | 2640 nM (active) | 6620 nM (active) | 1660 nM (active) | – | – | – | – | – | – | – | – | – | –
Oc1ccc(-c2ccc(-c3cc(Nc4cccc(CNC5CC5)c4)n[nH]3)cc2)c(O)c1 | 662 nM (active) | 1320 nM (active) | 1480 nM (active) | 1050 nM (active) | 1320 nM (active) | 3320 nM (active) | 1660 nM (active) | 2350 nM (active) | 5260 nM (active) | 4180 nM (active) | 743 nM (active) | 2640 nM (active) | 590 nM (active) | 2090 nM (active) | 9350 nM (active) | 2640 nM (active) | 148 nM (active) | – | – | –
CS(=O)(=O)N1CCc2c(-c3cnc(N)nc3)nc(N3CCOCC3)nc21 | 1480 nM (active) | 590 nM (active) | – | – | – | 132 nM (active) | 235 nM (active) | 209 nM (active) | 118 nM (active) | 833 nM (active) | 23.5 nM (active) | 935 nM (active) | – | – | – | 33.2 nM (active) | – | 105 nM (active) | 148 nM (active) | 20.9 nM (active)
COc1cc2ncnc(Nc3cccc(Br)c3)c2cc1OC | 3320 nM (active) | 20900 nM (active) | – | 14800 nM (active) | – | 16600 nM (active) | 14.8 nM (active) | – | 2960 nM (active) | – | 23500 nM (active) | 41.8 nM (active) | – | 20900 nM (active) | – | – | – | 526 nM (active) | – | –
CNC(=O)Nc1ccc(-c2nc(N3CC4CCC(C3)O4)c3cnn(C4CCC5(CC4)OCCO5)c3n2)cc1 | 41.8 nM (active) | 11.8 nM (active) | – | 74.3 nM (active) | 10.5 nM (active) | 1180 nM (active) | 14.8 nM (active) | 41.8 nM (active) | 3.7 nM (active) | – | – | 6.6 nM (active) | 41.8 nM (active) | – | 935 nM (active) | – | – | 10.5 nM (active) | 9.3 nM (active) | –
FC(F)c1nc2ccccc2n1-c1nc(N2CCOCC2)nc(N2CCOCC2)n1 | 296 nM (active) | 743 nM (active) | – | – | – | 743 nM (active) | 590 nM (active) | 743 nM (active) | 418 nM (active) | 1320 nM (active) | 105 nM (active) | 1660 nM (active) | – | 132 nM (active) | – | 20.9 nM (active) | – | 93.5 nM (active) | 526 nM (active) | –
CC(=O)ON=C1C(c2c(O)[nH]c3cc(Br)ccc23)=Nc2ccccc21 | 935 nM (active) | 20900 nM (active) | – | 1480 nM (active) | – | – | – | 16600 nM (active) | 20900 nM (active) | 4690 nM (active) | 6620 nM (active) | 14800 nM (active) | – | 13200 nM (active) | 26400 nM (active) | 11800 nM (active) | 3720 nM (active) | 2640 nM (active) | 20900 nM (active) | 2090 nM (active)
CCCNS(=O)(=O)Nc1ncnc(OCCOc2ncc(Br)cn2)c1-c1ccc(Br)cc1 | inactive | inactive | inactive | inactive | – | – | inactive | inactive | inactive | inactive | inactive | inactive | – | – | inactive | inactive | – | – | – | inactive
NC(=O)Nc1sc(-c2ccc(F)cc2)cc1C(N)=O | 332 nM (active) | 418 nM (active) | – | 935 nM (active) | – | 2960 nM (active) | 332 nM (active) | 4690 nM (active) | 18700 nM (active) | 2640 nM (active) | 166 nM (active) | 4180 nM (active) | – | – | – | – | 83.3 nM (active) | – | 3320 nM (active) | 20.9 nM (active)
CC[C@@]1([C@@H]2O[C@@H]([C@H]3O[C@@](O)(CO)[C@H](C)C[C@H]3C)C[C@H]2C)CC[C@H]([C@]2(C)CC[C@]3(C[C@H](O)[C@@H](C)[C@@H]([C@@H](C)[C@@H](OC)[C@H](C)C(=O)O)O3)O2)O1 | 257 nM (active) | 257 nM (active) | – | 91.1 nM (active) | – | 182 nM (active) | 182 nM (active) | 229 nM (active) | 512 nM (active) | – | – | 45.7 nM (active) | 144 nM (active) | 204 nM (active) | – | 64.5 nM (active) | – | 3230 nM (active) | 575 nM (active) | 288 nM (active)
COc1ccc(C=Cc2cc(OC)c(OC)c(OC)c2)cc1NC(=O)[C@H](N)CO | 1 nM (active) | 23.5 nM (active) | – | 11.8 nM (active) | – | 33.2 nM (active) | 20.9 nM (active) | 14.8 nM (active) | 9.3 nM (active) | 4.2 nM (active) | – | 16.6 nM (active) | – | 66.2 nM (active) | – | 1.7 nM (active) | 9.3 nM (active) | 1 nM (active) | 18.7 nM (active) | 5.9 nM (active)
